# Compound activity deposited in PubChem BioAssay by National Center for Advancing Translational Sciences (NCATS).
# PKM2 act – increases activity of human pyruvate kinase M2; Potency, µM (titrated, usually from 57.5 µM), without a hit: top-dose activation, hits mostly activators; purified PKM2, Kinase-Glo ATP luminescence, activation; response scale: 0% is enzyme alone, no compound; 0.34% of 260,000 active; further: potency means the concentration at half of the fitted maximal effect; nearly all actives have a fitted effect of over 55% in size
# Target sequence (P14618 whole entry, looked up): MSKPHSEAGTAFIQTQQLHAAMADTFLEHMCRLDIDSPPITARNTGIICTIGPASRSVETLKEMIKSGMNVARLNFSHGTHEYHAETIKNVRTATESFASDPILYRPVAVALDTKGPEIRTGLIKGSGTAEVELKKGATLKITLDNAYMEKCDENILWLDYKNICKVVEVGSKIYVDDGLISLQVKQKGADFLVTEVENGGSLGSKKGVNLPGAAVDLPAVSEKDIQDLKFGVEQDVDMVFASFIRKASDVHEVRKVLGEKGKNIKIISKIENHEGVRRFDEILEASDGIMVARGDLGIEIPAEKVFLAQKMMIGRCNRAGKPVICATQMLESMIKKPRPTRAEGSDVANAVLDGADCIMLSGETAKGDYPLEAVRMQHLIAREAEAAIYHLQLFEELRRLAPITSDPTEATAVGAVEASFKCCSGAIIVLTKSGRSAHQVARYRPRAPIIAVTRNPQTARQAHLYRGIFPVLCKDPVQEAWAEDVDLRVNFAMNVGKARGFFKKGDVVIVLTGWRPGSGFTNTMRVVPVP
#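 Purified hPK-M2 (>95% pure) converted ADP (0.1 mM final) to ATP with 0.5 mM PEP in 50 mM imidazole pH7.2, KCl, MgCl2, Tween 20, BSA; 1 h at room temperature. ATP detected by Kinase-Glo luminescence.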
# CtBP-E1A inh – blocks the CtBP interaction with E1A; AlphaScreen GST-E1A/His-CtBP binding, 1536-well; hits give low values; activity change, % (test concentration not listed); 0.49% of 340,000 active; in the data active means activity change below about -65%; inconclusive means mostly about -30% to -63%
#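 In 5 uL wells, 23 nL compound meets equimolar GST-E1A and His-CtBP (5X stock 125 nM each) for 2 h, 37 °C. Beads (5X, 50 ug/mL) then 1 h, 37 °C, dark.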
# VP16 counter – inhibits Gal4-VP16 luciferase reporter, ROR gamma counter-screen. Drosophila S2 Gal4-VP16 UAS-luciferase, luminescence, 20 h. Potency, µM (titrated, usually from 53.6 µM), inactives show at the top dose activity, negative = inhibition, most hits filed as inhibitors. 3.5% of 310,000 active. AID 2546;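 further: Gal4-VP16 expression switched on by copper sulfate through the metallothionein promoter; potency means the concentration at half of the fitted maximal effect; nearly all actives have a fitted effect of over 50% in size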
# Six1-Eya2 inh – Six1/Eya2 interaction inhibition; 0.56% of 360,000 active; Q15475+O00167; activity change, % (no concentration beside the values); AID 651725; AlphaScreen GST-Six1/His-Eya2 binding, biochemical; hits give low values; in the data active means activity change below about -65%; inconclusive means mostly about -30% to -63%
#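 AlphaScreen with GST-Six1 and His-Eya2 (5X mix: 250 nM and 500 nM), glutathione donor and nickel acceptor beads; buffer 50 mM Tris pH 8.0, 300 mM NaCl, 1 mM TCEP; 1 h at 37 C in the dark.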
# RORgamma inh – ROR gamma (mouse) transcription inhibition; 5.4% of 310,000 active; AID 2551; P51450; Drosophila S2 Gal4-RORgamma UAS-luciferase reporter, 20 h; Potency, µM (top dose mostly 53.6 µM), for the others: top-dose activity change, negative = inhibition, usual class: inhibitors; further: potency means the concentration at half of the fitted maximal effect; nearly all actives have a fitted effect of over 60% in size
#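 Schneider cells (Drosophila), stable Gal4 DBD–ROR gamma + UAS-luc; 1 hr cmpd preincubation; Cu2+ induction 700 uM final; 20 hr ambient; luminescence.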
# Numbers without * were called inactive; ? = inconclusive; . = no result shown; [ ] = dose if it differs, or a comment. Only some compounds are listed: those with a hit (about 5.6% of all), similar ones and a draw of the others. Unless noted, the call rests on the fitted dose curve; in most records, active means well fitted curve in the direction sought with a large enough effect; inconclusive means small, poorly fitted or top-dose-only effect, or another doubt; inactive means no such curve, though single readings can be large; an effect the other way counts as inactive or inconclusive. On the % scale 0 is the no-effect control and ±100 the full control effect.
SMILES,PKM2 act,CtBP-E1A inh,VP16 counter,Six1-Eya2 inh,RORgamma inh
CN(CCNC(=O)c1cc2c(=O)n(C)c3ccccc3c2n1C)Cc1ccccc1,11.0%,-10.5,?,-17.2,11.2µM*
COc1ccccc1NS(=O)(=O)c1cccc(C(=O)N/N=C/c2ccc(OCC(=O)O)cc2)c1,-1.3%,-5.4,-6.6%,1.0,27.0%
CC(C)(C)S(=O)N1Cc2cc(C(=O)N3CCOCC3)nc(-c3cccc(Br)c3)c2[C@@H]1CCO (stereo partly drawn),.,-0.7,.,-3.4,.
CC(C)Cn1c(=O)c2ccccc2n2c(CCC(=O)NCC3CCCO3)nnc12 (stereo not drawn),11.6%[0.46 µM],9.9,1.8%,3.7,2.1%
Cn1c(CCc2ccccc2)n[nH]c1=S,3.4%,-2.3,-2.9%,18.4,12.6µM*
COc1cccc(C=NCCNC(=O)c2nonc2N)c1O,-5.4%,4.2,-18.0%,9.3,?
COc1cccc(/C=N/Nc2nccnc2Cl)c1O,-63.8%,-92.7*,7.08µM*,-79.5*,3.16µM*
COCCn1c(=S)[nH]c2cc(C(=O)NCCc3ccccc3)ccc2c1=O,.,5.9,2.0%,5.0,-11.0%
CCC/C(=N\NC(=O)C1CC1)c1ccccc1,.,4.1,.,10.1,.
CCC(=O)NC(=S)Nc1cccc(NC(=O)c2ccccc2Cl)c1,-11.5%,-8.4,-24.7%,-0.2,11.2µM*
CC(=O)N1CCc2ccc(S(=O)(=O)Nc3ccccc3Cl)cc21,12.6µM*,-19.8,-20.0%,1.2,?
CC(C)C[C@H](NC(=O)c1nc[nH]c1C(=O)NC(c1ccccc1)c1ccccc1)C(=O)OC(C)(C)C,-0.6%,-15.1,3.55µM*,-19.6,0.708µM*
Cc1onc(-c2c(Cl)cccc2Cl)c1C(N)=S,1.8%,-0.2,?,-5.0,7.94µM*
Cc1ccc2oc(/N=C(\N)NC(=O)C(C)(C)C)nc2c1,-2.4%,-1.4,0.447µM*,-11.4,0.0501µM*
C[C@H]1CN(CCc2ccccc2)C(=O)[C@@H]1CC(=O)NCc1ccccc1,1.1%,4.7,?,6.6,18.5%
CN1c2ccccc2C(=O)N2CCc3c([nH]c4ccccc34)C21 (stereo not drawn),.,.,-18.9%,.,12.6%
CCCC(C(=O)NC1CCCC1)N(C(=O)c1snc(C(N)=O)c1N)c1ccc(F)cc1 (stereo not drawn),5.9%,6.7,-0.4%,0.3,7.0%
COc1ccccc1-c1cc(C(=O)N/N=C/c2ccc(C)o2)c2ccccc2n1,4.9%,-22.3,.,-20.0,.
C/C(=N/NC(=O)c1ccc2c(c1)OCO2)c1ccc(Br)s1,-0.5%,.,?,-4.8,2.82µM*
O=C(N/N=C/c1cccc(F)c1)c1ccc(Cl)cc1,-3.1%,3.9,-6.1%,0.8,?
CCN(CC)S(=O)(=O)c1cccc(C(=O)N/N=C/c2ccccn2)c1,?,-23.5,?,-72.6*,8.91µM*
CCOc1ccc(OCc2ccc(C(=O)N/N=C(\C)c3ccccn3)cc2)cc1,0.2%,?,4.9%,?,0.112µM*
S=C(NCc1ccco1)Nc1ccccc1Cl,-15.2%,.,16.4%,-2.1,10µM*
CCOC(=O)Cc1csc(NC(=S)NC(=O)c2ccccc2C)n1,-1.7%,5.1,-27.7%,-2.3,11.2µM*
CCCN1CCN(C(=O)c2c(Cl)cnn2C)CC1,0.0%,0.3,-0.3%,3.0,-19.4%
SMILES,PKM2 act,CtBP-E1A inh,VP16 counter,Six1-Eya2 inh,RORgamma inh
O=c1c(-c2cccs2)nc2ccccc2n1C(c1ccccn1)c1nc2ccccc2[nH]1 (stereo not drawn),.,-1.8,.,-18.6,.
CC(C)CC(N)c1csc(Nc2cnccn2)n1 (stereo not drawn),.,-75.1*,.,?,.
CCc1ccc2oc(-c3cc(N)ccc3Cl)nc2c1,-12.6%,-2.1,10µM*,5.1,?
COc1ccc(/C=N/n2c(-c3cccs3)n[nH]c2=S)cc1,-3.5%,-18.8,?,-6.5,2.82µM*
N/C(=N\OC(=O)c1cccc2ccccc12)c1cccc([N+](=O)[O-])c1,1.4%,-3.4,?,-2.3,-15.1%
Nc1nnnn1CC(=O)N/N=C/c1cc([N+](=O)[O-])ccc1O,-2.5%,-80.8*,-0.8%,-86.7*,26.9%
CCOc1ccccc1N(C)C(=O)CCS(=O)(=O)c1ccc2c(c1)NC(=O)CO2,0.0%[0.46 µM],7.1,2.9%,6.0,-1.1%
COc1ccc(CNS(=O)(=O)c2cn(C)c(=O)n(C)c2=O)cc1,1.4%,0.0,-5.7%,6.7,-2.9%
O=C(/C=C/c1ccccc1)c1ccc2c(c1)OCO2,-11.9%,.,3.5%,4.2,-22.0%
Cc1ccc(-c2n[nH]c(=S)n2/N=C/C=C/c2ccccc2[N+](=O)[O-])cc1,18.7%,-16.5,-24.3%,-27.8,4.47µM*
Cc1ccc(S(=O)(=O)N(CCCO)CC(O)CON=C2c3ccccc3-c3ccccc32)cc1 (stereo not drawn),6.9%,-2.2,?,-11.7,?
CCOc1ccc(C(=O)NC(=S)Nc2cc(C)ccn2)cc1[N+](=O)[O-],-5.0%,0.4,-1.3%,-5.0,-14.2%
O=[N+]([O-])c1cc2c(cc1/C=N/n1c(-c3ccccn3)n[nH]c1=S)OCO2,-22.3%,7.6,-2.3%,-82.7*,-15.8%[10 µM]
Cc1noc(C)c1NC(=O)N(C)C[C@H]1OCCCC[C@@H](C)Oc2ccc(NS(=O)(=O)c3ccccc3)cc2C(=O)N([C@H](C)CO)C[C@@H]1C,.,6.2,.,-5.0,.
C[C@H]1C[C@@H]2[C@H]3CCC4=CC(=O)C=C[C@@]4(C)[C@@]3(Cl)[C@@H](O)C[C@]2(C)[C@]1(OC(=O)c1ccco1)C(=O)CCl,.,.,-22.2%[17 µM],.,?
C/C(=N\NC(=O)c1cc2ccccc2cc1O)c1ccc2c(c1)OCO2,-2.1%,-17.1,?,3.3,15.8µM*
Cc1ccc(CC2CC(=O)N(c3cc(Cl)ccn3)C2=O)cc1 (stereo not drawn),-0.7%,-2.4,1.1%,-12.3,24.2%
CCOc1ccc(C(C(=O)NC(C)(C)C)N(CCOC)C(=O)CCC(=O)Nc2ccccn2)cc1 (stereo not drawn),-10.2%,-0.8,5.2%,1.3,3.1%
COc1ccc(Oc2coc3cc(OC(=O)/C=C/c4ccccc4)ccc3c2=O)cc1,-0.3%,?,1.3%,-25.5,-4.3%
Cc1cc(C)n2c(SCC(O)=C(C#N)c3nc4ccccc4[nH]3)nnc2n1,.,-23.7,.,-29.0,.
Cc1sc(NC(=O)CSc2n[nH]c(N)n2)c(C#N)c1C,.,-3.1,.,-15.6,.
O=S(=O)(Nc1cc(Sc2ncn[nH]2)c(O)c2ccccc12)c1ccccc1,-15.3%,-19.7,7.08µM*,4.5,7.94µM*
COc1ccc(C2CC(c3ccccc3)n3nnnc3N2)cc1 (stereo not drawn),7.2%,-0.2,-3.9%,-1.5,-0.3%
